The values below come from PubChem BioAssay (NCATS).

Inconclusive results are not listed. Active and inactive are the calls of the source. Unless noted, calls come from the whole dose curve; as a rule, active = well fitted inhibition curve with a large enough effect; inconclusive = small, poorly fitted or top-dose-only effect; inactive = no such curve, though single readings can be large or run the other way.

A short description of assay [1]: qHTS profiling of the MIPE4 collection as inhibitors of Plasmodium falciparum (DD2) proliferation (AID 743345; call rule not given here). To be noted: P. falciparum Dd2 in erythrocytes, SYBR Green DNA, 72 h; at 28.5 µM (top of the series) unless noted. The method in brief:
(§1)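 Erythrocytes infected with P. falciparum (0.3% parasitemia, 2.5% hematocrit) incubated with compounds 72 h at 37 C, 5% CO2. Lysis with saponin/Triton buffer containing SYBR Green I, overnight at room temperature in the dark; DNA fluorescence (485/535 nm) normalised to 0.29 uM artemisinin and DMSO.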

Assay [2] in a line: qHTS profiling of the MIPE4 collection as inhibitors of Plasmodium falciparum (DD2) proliferation (Rep 2) (AID 743346; call rule not given here). The settings on record: P. falciparum Dd2 in erythrocytes, SYBR Green DNA, 72 h; at 28.5 µM (top of the series) unless noted. The method in brief: as §1
A short description of assay [3]: qHTS profiling of the MIPE4 collection as inhibitors of Plasmodium falciparum (HB3) proliferation (AID 743347; call rule not given here;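 note: plate controls were DMSO vehicle wells for no effect and artemisinin wells for full effect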). The settings on record: P. falciparum HB3 in erythrocytes, SYBR Green DNA, 72 h; at 28.5 µM (top of the series) unless noted. A digest of the protocol:
as §1
On the technique in general: qHTS replaces the single test concentration by a dilution series.

Assay [4] in a line: High-throughput drug toxicity screening in the BPDCN cell line Gen2.2 (AID 1224824; call rule not given here;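 note: cells exposed to compounds for 48 h before reading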). To be noted: Gen2.2 BPDCN cells; at 45.8 µM (top of the series) unless noted. A digest of the protocol: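 CellTiter-Glo luminescence read after 48 h compound exposure at 37 C defines viability; percent activity set with DMSO as 100% and bortezomib (9.2 uM final) as 0%. 500 exponentially growing cells per well, RPMI plus 10% FBS.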

Assay [5] is described as follows: High-throughput drug toxicity screening in the BPDCN cell line Cal-1 (AID 1224825; call rule not given here). The settings on record: Cal-1 BPDCN cell viability, qHTS; at 45.8 µM (top of the series) unless noted. A digest of the protocol: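 Cal-1 cells, 500 per well in phenol-red-free RPMI with 10% FBS, exposed to compounds for 48 hours at 37C, 5% CO2. Viability read by CellTiter-Glo luminescence; percent activity normalized to DMSO (100%) and 9.2 uM bortezomib final (0%).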

Assay [6] in a line: qHTS assay for measurement of the activity of small molecule inhibitors on Zika virus induced Caspase-3 activity in human iPSC derived neural progenitor cells (hNPCs) (AID 1224857). Note: % of control where 0% means no effect; nearly all actives have a fitted effect of over 65% in size. A digest of the protocol: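 Cells were plated at 350 per well and grown 16 to 20 hours. Compound pretreatment lasted one hour, after which ZIKV (2 FFU/cell) was added for 6 hours. Percent inhibition was normalized between uninfected and infected controls.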

Assay [7] in a line: qHTS assay for measurement of the activity of small molecule inhibitors on Zika virus induced Caspase-3 activity in human astrocytoma cells (AID 1224859).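 Note: plate controls were ZIKV-infected untreated cells for no effect and uninfected cells for full effect.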 The method in brief: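 Percent inhibition of virus-induced caspase-3/7 signal is calculated against uninfected and ZIKV-infected control cells. Cells are SNB-19, infected at 2 FFU/cell for 6 h after 1 h compound exposure.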

A short description of assay [8]: qHTS Screen of the MIPE 4.0 Collection Against Ewings Sarcoma (RDES) (AID 1259252). Note: nearly all actives have a fitted effect of over 35% in size. Note: potency is the fitted concentration of half-maximal effect. A digest of the protocol:
(§2)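 Viability screen: 48 h incubation at 37C, 95% humidity, 5% CO2 with serially titrated compound, followed by CellTiter-Glo readout.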

The nature of assay [9]: qHTS Screen of the MIPE 4.0 Collection Against Ewings Sarcoma (TC71) (AID 1259253). Note: nearly all actives have a fitted effect of over 40% in size. Note: potency is the fitted concentration of half-maximal effect. A digest of the protocol: as §2
Assay [10] is described as follows: qHTS Screen of the MIPE 4.0 Collection Against Ewings Sarcoma (EW8) (AID 1259255).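 For viability: 100% = DMSO-treated cells and 0% = medium-only wells without cells.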 Note: nearly all actives have a fitted effect of over 35% in size. Note: potency is the fitted concentration of half-maximal effect. A digest of the protocol:
as §2

Turning to `COc1ccc(CCC(=O)c2c(O)cc(O[C@@H]3O[C@H](CO)[C@@H](O)[C@H](O)[C@@H]3O[C@@H]3O[C@@H](C)[C@H](O)[C@@H](O)[C@@H]3O)cc2O)cc1O`, the parasite growth remaining, % of DMSO control (lower = more inhibition) in assay [1] amounted to 17.8%. In assay [2], this compound had a parasite growth, % of control (lower = inhibition) of 41.2%. In assay [3], the growth, % of control turned out to be 6.55%. Besides, the cell viability, % of control (lower = more cytotoxic) in [4] came to 77%. Besides, the viability (% of control) in [5] amounted to 106%. For the same compound, the Potency entry in [6] and in assay [7] was “inactive” in each case. The Potency was 9.35 µM (active) in assay [8], 9.35 µM (active) in [9] and 10.5 µM (active) in assay [10].
`CCCCCN=C(N)NN=Cc1c[nH]c2ccc(OC)cc12` came in with a parasite growth remaining, % of DMSO control (lower = more inhibition) in [1] of 7.01%. This compound yielded a parasite growth, % of control (lower = inhibition) in assay [2] of 22.5%. Also, the growth, % of control in assay [3] worked out at 6.26%. In addition, the cell viability, % of control (lower = more cytotoxic) in [4] stood at 38.7%. Also, the viability (% of control) in [5] came to 11.8%. Further, the Potency entry in [6] and in assay [7] was “inactive” throughout. In addition, the figures for the Potency in assay [8], in assay [9] and in [10] were 6.62 µM (active), 10.5 µM (active) and 6.62 µM (active), respectively.
In assay [1], `CN(C)CC[C@H](c1ccc(Cl)cc1)c1ccccn1` registered a parasite growth remaining, % of DMSO control (lower = more inhibition) of 57%. In assay [2], this compound came in with a parasite growth, % of control (lower = inhibition) of 36.2%. In addition, in assay [3], the growth, % of control turned out to be 95.2%. The cell viability, % of control (lower = more cytotoxic) in [4] was found to be 120%. In addition, in assay [5], the viability (% of control) amounted to 98.4%. Further, the Potency entry in assay [6], in [7], in [8], in assay [9] and in assay [10] was “inactive” in each case.
Turning to `c1cc(CN2CCCNCCNCCCNCC2)ccc1CN1CCCNCCNCCCNCC1`, the parasite growth remaining, % of DMSO control (lower = more inhibition) in assay [1] came to 96.2%. The same compound yielded a parasite growth, % of control (lower = inhibition) in assay [2] of 74%. The growth, % of control in assay [3] is 88.5%. Moreover, the cell viability, % of control (lower = more cytotoxic) in assay [4] turned out to be 133%. In addition, the viability (% of control) in assay [5] was determined as 120%. The Potency result in [6], in [7], in [8], in assay [9] and in [10] was “inactive” in each case.
With `CCCNC(=O)[C@H]1O[C@H]1C(=O)N[C@H](C(=O)N1CCC[C@@H]1C(=O)OC)C(C)CC` (stereo not given in full), the parasite growth remaining, % of DMSO control (lower = more inhibition) in [1] came out at 94.3%. For the same compound, the parasite growth, % of control (lower = inhibition) in assay [2] is 52.3%. This compound also yielded a growth, % of control in assay [3] of 102%. The cell viability, % of control (lower = more cytotoxic) in assay [4] was determined as 18.6%. Moreover, the viability (% of control) in [5] is 8.18%. Also, the Potency result in assay [6] and in [7] was “inactive” throughout. The Potency in assay [8] is 3.32 µM (active); in [9], 6.62 µM (active); in [10], 11.8 µM (active).
`Cn1cc(C=CC(=O)c2cccc(F)c2)cc1C=CC(=O)NO` showed a parasite growth remaining, % of DMSO control (lower = more inhibition) in assay [1] of 90.9%. The compound also displayed a parasite growth, % of control (lower = inhibition) in [2] of 56.3%. This compound also displayed a growth, % of control in [3] of 99.1%. The cell viability, % of control (lower = more cytotoxic) in assay [4] amounted to 7.04%. In addition, in [5], the viability (% of control) amounted to 4.87%. In addition, the Potency result in [6] and in assay [7] was “inactive” each time. For the same compound, the Potency was 23.5 µM (active) in assay [8], 18.7 µM (active) in [9] and 16.6 µM (active) in [10].
Turning to `Cc1ncc(-c2ccnc(Nc3ccc(S(C)(=O)=O)cc3)n2)n1C(C)C`, in [1], the parasite growth remaining, % of DMSO control (lower = more inhibition) amounted to 19.3%. Also, the parasite growth, % of control (lower = inhibition) in assay [2] is 10.8%. In [3], this compound showed a growth, % of control of 7.75%. Also, the cell viability, % of control (lower = more cytotoxic) in assay [4] is 6.27%. Also, the viability (% of control) in assay [5] was determined as 4.48%. For the same compound, the Potency result in assay [6] and in [7] was “inactive” each time. The Potency in [8] was 4.69 µM (active); in assay [9], 2.64 µM (active); in [10], 4.69 µM (active).
Compound `CC(=O)NCC(=O)N1[C@H]2CC[C@H]1c1cc(Nc3ncc(C(F)(F)F)c(NC4CCC4)n3)ccc12` yielded a parasite growth remaining, % of DMSO control (lower = more inhibition) in [1] of 15.3%. Also, in [2], the parasite growth, % of control (lower = inhibition) came out at 12.7%. The same compound registered a growth, % of control in assay [3] of 6.85%. The cell viability, % of control (lower = more cytotoxic) in assay [4] amounted to 2.71%. Further, in assay [5], the viability (% of control) came to 2.93%. Further, the Potency entry in assay [6] and in assay [7] was “inactive” each time. The values for the Potency in assay [8], in assay [9] and in [10] were 5.26 µM (active), 0.935 µM (active) and 0.0833 µM (active), respectively.
In [1], `CC(C)Oc1ccc(C(=O)N[C@H](CNC(=O)CN(C)C)Cc2ccc(-c3cn4cccc([C@H](C)O)c4n3)cc2)cc1Cl` displayed a parasite growth remaining, % of DMSO control (lower = more inhibition) of 8.81%. Besides, the parasite growth, % of control (lower = inhibition) in assay [2] stood at 12.6%. The compound also returned a growth, % of control in assay [3] of 5.09%. The cell viability, % of control (lower = more cytotoxic) in assay [4] came out at 61.2%. Besides, the viability (% of control) in assay [5] came out at 18.5%. In addition, the Potency entry in assay [6] and in [7] was “inactive” each time. In addition, the Potency is 0.235 µM (active) in assay [8], 0.372 µM (active) in assay [9] and 0.235 µM (active) in assay [10].
Turning to `CC(C)[C@H](CO)Nc1nc(Nc2cccc(Cl)c2)c2ncn(C(C)C)c2n1`, the parasite growth remaining, % of DMSO control (lower = more inhibition) in assay [1] is 21.1%. This compound displayed a parasite growth, % of control (lower = inhibition) in [2] of 17.2%. Besides, in assay [3], the growth, % of control worked out at 5.25%. The cell viability, % of control (lower = more cytotoxic) in assay [4] came to 2.15%. For the same compound, the viability (% of control) in [5] worked out at 1.87%. In addition, the Potency result in assay [6] and in [7] was “inactive” in each case. Besides, the values for the Potency in assay [8], in [9] and in assay [10] were 5.9 µM (active), 7.43 µM (active) and 16.6 µM (active), respectively.
`CC(=O)N1CCN(c2ccc(OCc3nn(C)c(C)c3-c3cccc4c(CCCOc5cccc6ccccc56)c(C(=O)O)n(Cc5cccnc5)c34)cc2)CC1`: the parasite growth remaining, % of DMSO control (lower = more inhibition) in [1] was 9.41%. In addition, the parasite growth, % of control (lower = inhibition) in assay [2] was found to be 10.7%. Besides, in [3], the growth, % of control was 2.86%. Besides, the cell viability, % of control (lower = more cytotoxic) in [4] worked out at 36.4%. Also, the viability (% of control) in [5] stood at 2.28%. For the same compound, the Potency entry in [6] and in assay [7] was “inactive” each time. Moreover, the Potency in assay [8] is 0.332 µM (active); in assay [9], 1.18 µM (active); in assay [10] it was 3.72 µM (active).
`CC[C@H]1OC(=O)[C@H](C)[C@@H](O[C@H]2C[C@@](C)(OC)[C@@H](O)[C@H](C)O2)[C@H](C)[C@@H](O[C@@H]2O[C@@H](C)C[C@H](N(C)C)[C@@H]2O)[C@](C)(O)C[C@@H](C)C(=O)[C@H](C)[C@@H](O)[C@]1(C)O` came in with a parasite growth remaining, % of DMSO control (lower = more inhibition) in assay [1] of 75%. Moreover, the parasite growth, % of control (lower = inhibition) in assay [2] turned out to be 47.1%. The compound also had a growth, % of control in [3] of 82.4%. Also, in [4], the cell viability, % of control (lower = more cytotoxic) came to 73.8%. In assay [5], the viability (% of control) is 97%. Further, the Potency entry in assay [6], in [7], in assay [8], in assay [9] and in [10] was “inactive” throughout.
